Reference: PubChem BioAssay AID1159580 (chemical genetic matrix, 2015)
Values joined by “and” are separate entries in the source; they are usually repeats but may differ in a detail not shown here. Equal values may be shown once. The whole screen tested about 5,500 compounds, of which about 2,000 (36%) were called active. Inconclusive results (about 18%) are left out. No stated cut-off is given here; in the data, active means normalized growth mostly below about 0.91 (no sharp cut-off); inconclusive means no clear call, values can overlap the other calls; inactive means mostly above about 0.92. This is one part of the list.

Assay: chemical genetic growth profiling, strain panel (AID 1159580);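 further: tested at 20 µM; growth read once vehicle control cultures reached saturation at 30 °C; 1 = growth at the plate median or of vehicle wells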
Details: S. cerevisiae deletion strains, growth OD

Measured: normalized growth

CN(C(=O)CN(CCO)CC(=O)N(C)C(C)(C)Cc1ccccc1)C(C)(C)Cc1ccccc1
inactive: locus YAL021C, strain ccr4, stronger effect = lower value 1.01 | locus YAL026C, strain drs2, stronger effect = lower value 1.02 | locus YAL030W, strain snc1, stronger effect = lower value 1 | locus YBL061C, strain skt5, stronger effect = lower value 1.01 | locus YBR009C, strain hhf1, stronger effect = lower value 1.01 | locus YBR021W, strain FUR4, stronger effect = lower value 0.985 | locus YBR023C, strain chs3, stronger effect = lower value 1.01 | locus YBR171W, strain sec66, stronger effect = lower value 1.04 | locus YBR229C, strain ROT2, stronger effect = lower value 0.993 | locus YBR231C, strain swc5, stronger effect = lower value 1 | locus YBR279W, strain paf1, stronger effect = lower value 1.01 | locus YCL011C, strain gbp2, stronger effect = lower value 1.01 | locus YCL016C, strain dcc1, stronger effect = lower value 1.01 | locus YCL029C, strain bik1, stronger effect = lower value 0.97 | locus YCL061C, strain MRC1, stronger effect = lower value 1.02 | locus YCL069W, strain vba3, stronger effect = lower value 1.01 | locus YCR088W, strain abp1, stronger effect = lower value 1.01 | locus YDL005C, strain med2, stronger effect = lower value 1 | locus YDL035C, strain GPR1, stronger effect = lower value 0.954 | locus YDL040C, strain nat1, stronger effect = lower value 1 | locus YDL074C, strain BRE1, stronger effect = lower value 0.978 | locus YDL101C, strain DUN1, stronger effect = lower value 1 | locus YDL134C, strain PPH21, stronger effect = lower value 0.983 | locus YDL185W, strain tfp1, stronger effect = lower value 0.954 | locus YDL192W, strain arf1, stronger effect = lower value 0.98 | locus YDR001C, strain nth1, stronger effect = lower value 1.01 | locus YDR069C, strain doa4, stronger effect = lower value 1.01 | locus YDR101C, strain arx1, stronger effect = lower value 1 | locus YDR137W, strain rgp1, stronger effect = lower value 1.07 | locus YDR159W, strain sac3, stronger effect = lower value 0.998 | locus YDR162C, strain NBP2, stronger effect = lower value 0.957 | locus YDR195W, strain ref2 0.995 | locus YDR297W, strain sur2, stronger effect = lower value 1 | locus YDR318W, strain mcm21, stronger effect = lower value 0.979 | locus YDR334W, strain swr1, stronger effect = lower value 1.02 | locus YDR335W, strain msn5, stronger effect = lower value 1.01 | locus YDR388W, stronger effect = lower value 0.979 | locus YDR392W, strain spt3, stronger effect = lower value 0.981 | locus YDR502C, strain sam2, stronger effect = lower value 0.981 | locus YEL003W, strain gim4, stronger effect = lower value 1.01 | locus YEL037C, strain rad23, stronger effect = lower value 1.02 | locus YEL061C, strain CIN8 (second series), stronger effect = lower value 1.02 | locus YEL061C, strain CIN8, stronger effect = lower value 0.997 | locus YER015W, strain faa2, stronger effect = lower value 1.02 | locus YER016W, strain bim1, stronger effect = lower value 1.03 | locus YER110C, stronger effect = lower value 0.976 | locus YER111C, strain swi4, stronger effect = lower value 1.02 | locus YER155C, strain BEM2 (second series), stronger effect = lower value 1.02 | locus YER155C, strain BEM2, stronger effect = lower value 0.994 | locus YER167W, strain BCK2, stronger effect = lower value 0.987 | locus YFR010W, strain ubp6, stronger effect = lower value 1.01 | locus YGL078C, strain dbp3, stronger effect = lower value 0.983 | locus YGL086W, strain mad1, stronger effect = lower value 0.979 | locus YGL167C, strain pmr1, stronger effect = lower value 1.01 | locus YGL173C, strain kem1, stronger effect = lower value 1.02 | locus YGL227W, strain vid30, stronger effect = lower value 1.02 | locus YGL240W, strain doc1, stronger effect = lower value 0.986 | locus YGL248W, strain PDE1, stronger effect = lower value 1.01 | locus YGL253W, strain hxk2, stronger effect = lower value 1.03 | locus YGR078C, strain PAC10, stronger effect = lower value 1 | locus YGR135W, strain pre9, stronger effect = lower value 0.973 | locus YGR229C, strain SMI1, stronger effect = lower value 0.98 | locus YGR252W, strain gcn5, stronger effect = lower value 1.01 | locus YHR013C, strain ard1, stronger effect = lower value 1.04 | locus YHR027C, strain rpn1, stronger effect = lower value 1.02 | locus YHR030C, strain SLT2, stronger effect = lower value 0.985 and 0.989 | locus YHR079C, strain IRE1 (second series), stronger effect = lower value 0.975 | locus YHR079C, strain IRE1, stronger effect = lower value 0.98 | locus YHR094C, strain hxt1, stronger effect = lower value 0.99 | locus YHR129C, strain ARP1, stronger effect = lower value 0.992 | locus YHR142W, strain chs7, stronger effect = lower value 1.02 | locus YHR200W, strain rpn10, stronger effect = lower value 0.971 | locus YIL066C, strain RNR3, stronger effect = lower value 0.996 | locus YIL073C, strain SPO22, stronger effect = lower value 1.14 | locus YIL125W, strain kgd1, stronger effect = lower value 0.988 | locus YIR030C, strain dcg1, stronger effect = lower value 0.976 | locus YJL092W, strain hpr5, stronger effect = lower value 1.01 | locus YJL095W, strain BCK1 (second series), stronger effect = lower value 1.01 | locus YJL095W, strain BCK1, stronger effect = lower value 1.01 | locus YJL115W, strain asf1, stronger effect = lower value 1.02 | locus YJL129C, strain trk1, stronger effect = lower value 1.02 | locus YJL134W, strain LCB3, stronger effect = lower value 0.986 | locus YJL154C, strain vps35, stronger effect = lower value 1.01 | locus YJL164C, strain tpk1, stronger effect = lower value 1 | locus YJL166W, strain qcr8, stronger effect = lower value 1.01 | locus YJL168C, strain set2, stronger effect = lower value 0.989 | locus YJL187C, strain SWE1 (second series), stronger effect = lower value 1.01 | locus YJL187C, strain SWE1, stronger effect = lower value 1.01 | locus YJR043C, strain POL32, stronger effect = lower value 0.962
